Screening results: PubChem BioAssay, Broad Institute
CD40 NFkB inh: inhibitors of CD40-induced NF-kB signaling, primary screen, BL2 cells, luciferase reporter, single point. CD40L-induced, 4 h. inhibition, % at 10 µM. 83,000 tested, 0.94% active. AID 1053188, 2014;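 active = mean inhibition of at least 50% with a set share of replicates also reaching that level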
Hits are given with their value; i = inactive; [ ] = remark or other dose. Only a selection was taken, and hits are over-represented in it overall.

SMILES	CD40 NFkB inh
Cc1cccc(-n2ncc3c(N4CCOCC4)ncnc32)c1	78
O=c1cc(-c2ccc(O)cc2)oc2ccc3ccccc3c12	102
COc1ccc(S(=O)(=O)Nc2ccc3c(c2)C(=O)N([C@H](C)CO)C[C@H](C)[C@@H](CN(C)Cc2ccc(C(F)(F)F)cc2)OCCCC[C@@H](C)O3)cc1	53[25 µM]
C[C@@H]1CC(=O)NCC/C=C\C[C@H](c2cccc(Cl)c2)NC1=O	i
CN1CCN(C(=O)CCN2C(=O)/C(=C\c3ccc(F)cc3)SC2=S)CC1	i
CSc1ncc(Cl)c(C(=O)Nc2nnc(SC)s2)n1	i
O=C(COC(=O)c1ccccc1C(=O)c1ccc(Cl)c([N+](=O)[O-])c1)NC1CC1	98
CC(=O)N(C)C[C@H]1Oc2c(NS(C)(=O)=O)cccc2C(=O)N(C)C[C@H]1C	i
O=C(Cc1ccncc1)Nc1ccc2c(c1)[C@@H]1C[C@@H](CC(=O)N3CCc4ccccc4C3)O[C@@H](CO)[C@@H]1O2	i
O=C(Nc1ccccc1F)N1C[C@@H]2[C@H](c3ccccc31)[C@@H](CO)N2C(=O)c1ccccc1F	i
C[C@H]1CN(C)C(=O)c2ccccc2O[C@H]1CN(C)S(C)(=O)=O	i
COc1ccccc1CNC(=O)C[C@H]1CC[C@@H]2[C@H](COC[C@@H](O)CN2Cc2ccc3c(c2)OCO3)O1	i
C[C@@H]1CN([C@@H](C)CO)C(=O)c2c(c3ccccc3n2C)-c2ccccc2CO[C@H]1CN(C)Cc1ccccc1	49
Nc1cc(Nc2ccc(S(N)(=O)=O)cc2)ncn1	i
O=C(Nc1ccccc1)N1CC(=O)N2[C@@H](CO)[C@@H](c3ccc(C#CC4CCCCC4)cc3)[C@@H]2C1	i
O=C(NCCN1CCCC1)[C@@H]1[C@@H](CO)[C@@H]2Cn3c(cccc3=O)[C@H]1N2C(=O)c1ccccc1	i
CCCCn1c(NC(=O)c2ccc(Br)o2)c(S(=O)(=O)c2ccccc2)c2nc3ccccc3nc21	66
O=C(Cc1ccncc1)Nc1ccc2c(c1)[C@H]1C[C@H](CC(=O)N3CCc4ccccc4C3)O[C@@H](CO)[C@H]1O2	i
CN(C)C(=O)c1ccc(-c2ccc(C3[C@@H]4CN(C(=O)C5CCOCC5)C[C@H]3N4)cc2)cc1 (stereo not given in full)	i
C=CCOc1ccc2c(c1)CCC1C2CCC2(C)C(O)C(O)CC12 (stereo not given)	i
Cn1c(CO)nc2cc(N)ccc21	50
O=C(N[C@H]1CC[C@H](CCNC(=O)C2CCCC2)O[C@@H]1CO)c1ccccn1	i
Cn1cnc(S(=O)(=O)N[C@@H]2CC[C@@H](CC(=O)NCC3CCCCC3)O[C@@H]2CO)c1	i
C[C@H]1CN([C@@H](C)CO)C(=O)c2c(c3ccccc3n2C)-c2ccccc2CO[C@@H]1CN(C)C(=O)C1CC1	i
COc1ccc(S(=O)(=O)Nc2ccc3c(c2)C(=O)N([C@@H](C)CO)C[C@H](C)[C@H](CN(C)Cc2ccncc2)OCCCC[C@H](C)O3)cc1	i
SMILES	CD40 NFkB inh
COc1ccccc1N1C(=O)C2CC(C)=C(C)CC2C1=O (stereo not given)	i
CCCSc1ncnc2sc(C)c(C)c12	i
O=C1NCCOCc2cn(nn2)CC[C@H]1Cc1ccc(F)cc1	i
Cc1nc2cc(CO)ccc2n1C	i
Oc1cc2c(cc1C(c1ccc(Br)cc1)N1CCCC1)OCO2 (stereo not given)	86
COc1cccc(-c2cn(CC[C@H]3CC[C@@H](NC(=O)CC4CC4)[C@H](CO)O3)nn2)c1	i
CN1c2ccc(C#Cc3cccnc3)cc2[C@H]2[C@H](CCN2S(=O)(=O)c2ccc(F)cc2)[C@H]1CO	i
C[C@H](CO)N1C[C@H](C)[C@@H](CN(C)Cc2ccc(Cl)c(Cl)c2)OCCCC[C@H](C)Oc2ccc(NS(=O)(=O)c3cccs3)cc2C1=O	50.6[25 µM]
CCCNC(=O)N1CC2(CCN(CC3CCCC3)CC2)c2c(n(C)c3cc(OC)ccc23)[C@@H]1CO	i
